Among all 1,900 compounds or so, about 250 (13%) were called active. Not shown: some 4% with an inconclusive outcome.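 Rule for the calls: active = fitted curve reaches 40% rescue activity at or below the top valid dose, in every test run; inconclusive = test runs disagree, some active and some inactive; inactive = every run misses the threshold or moves the wrong way.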 The list is a sample of the results. Potency and affinity values are given separately.

This assay is described as follows: rescue of simvastatin-induced ATP loss – cell-based, C2C12 myotubes, ATP luminescence, cherry pick, dose response (AID 624405).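 Note: myotubes are challenged with simvastatin at 10 µM to lower ATP.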 As to conditions: 48 h, scaled: DMSO wells 0, geranylgeraniol wells 100; series mostly up to 19.5 µM; rescue activity (ATP increase): at the top concentration.
With `C[C@@H]1CN([C@H](C)CO)C(=O)Cc2cc(NC(=O)CCCCCC(=O)Nc3ccccc3N)ccc2O[C@@H]1CN(C)Cc1ccc(C(F)(F)F)cc1`, the “rescue activity (ATP increase)” value is 11% [at 16 µM] (inactive). Take `C[C@@H]1CN([C@H](C)CO)C(=O)Cc2cc(NC(=O)CCCCCC(=O)Nc3ccccc3N)ccc2O[C@H]1CN(C)Cc1ccc(C(F)(F)F)cc1`: the “rescue activity (ATP increase)” value is 40.4% (inactive). In the case of `C[C@@H]1CN([C@@H](C)CO)C(=O)Cc2cc(NC(=O)CCCCCC(=O)Nc3ccccc3N)ccc2O[C@@H]1CN(C)Cc1ccc(C(F)(F)F)cc1` it was 13.1% [at 21 µM] (inactive); in that of `C[C@@H]1CN([C@@H](C)CO)C(=O)Cc2cc(NC(=O)CCCCCC(=O)Nc3ccccc3N)ccc2O[C@H]1CN(C)Cc1ccc(C(F)(F)F)cc1`, 16% (inactive). For `Cc1cc(C)c2c(CN3CCN(Cc4ccc5c(c4)OCO5)CC3)cc(=O)oc2c1` the value was 3.37% (inactive); for `C[C@H](CO)N1C[C@H](C)[C@@H](CN(C)Cc2ccc(C(F)(F)F)cc2)Oc2ccc(NS(=O)(=O)c3ccc(Cl)cc3)cc2CC1=O`, 12.9% (inactive); for `C[C@@H]1CCCCO[C@@H](CN(C)Cc2ccc(C(F)(F)F)cc2)[C@H](C)CN([C@@H](C)CO)C(=O)c2cc(NS(=O)(=O)c3cccs3)ccc2O1`, -14.7% (inactive). Take `Cc1ccc(-c2cnc3c(c2)C(=O)N([C@H](C)CO)C[C@H](C)[C@@H](CN(C)C(=O)Cc2ccccc2)O3)cc1`: the “rescue activity (ATP increase)” value is 24.1% (inactive). For `CCC(C)(C)NC(=O)CN(C(=O)CNS(=O)(=O)c1ccccc1)c1ccccc1` the value was 7.7% (inactive); for `COc1ccc(CN2[C@@H](CO)[C@@H]3c4ccccc4N(C(=O)c4ccccc4)C[C@@H]32)cc1`, -25.7% (inactive). Turning to `CC(C)CC(c1nnnn1C1CCCC1)N1CCN(c2ccccc2F)CC1` (stereo not drawn), the “rescue activity (ATP increase)” value was -4.36% (inactive). In the case of `Fc1ccc(C(c2nnnn2C2CCCC2)N2CCN(Cc3ccccc3)CC2)cc1` (stereo not drawn) it was -29.7% (inactive).

Regarding `Cc1ccc(NS(=O)(=O)c2ccc(C)c(C(=O)N3CCN(C)CC3)c2)cc1`, the “rescue activity (ATP increase)” value is 8.73% (inactive). In the case of `Cc1ccc(-n2c(=O)cc(N3CCN(C(=O)c4ccco4)CC3)[nH]c2=O)cc1` it was 14.2% (inactive); in that of `COc1ccc(Oc2coc3c(CN(C)C)c(O)ccc3c2=O)cc1`, -19% (inactive).

Turning to `O=C(Nc1ccc(N2CCN(C(=O)c3ccccc3)CC2)c(Cl)c1)c1ccco1`, the “rescue activity (ATP increase)” value is 49.6% (inactive). With `Cc1cc(N2CCN(c3nnnn3-c3ccccc3)CC2)n2ncnc2n1`, the “rescue activity (ATP increase)” value was 12.1% (inactive). In the case of `C=CCSc1nnc(CSc2nc3sc4c(c3c(=O)[nH]2)CCCC4)n1-c1ccccc1` it was 15.6% (inactive); in that of `C[C@@H]1CN([C@@H](C)CO)C(=O)c2cc(C#CC3CCCCC3)cnc2O[C@H]1CN(C)C(=O)C1CCCCC1`, 7.55% (inactive). For the compound `COc1cc2c(cc1OC)C(c1cc(OC)c(OC)c(OC)c1)NCC2` (stereo not drawn), the “rescue activity (ATP increase)” value was 26.8% (inactive). As to `C[C@@H]1CCCCO[C@H](CN(C)C(=O)Nc2cccc3ccccc23)[C@@H](C)CN([C@H](C)CO)C(=O)c2cc(NS(=O)(=O)c3ccc(Cl)cc3)ccc2O1`, the “rescue activity (ATP increase)” value is 0.795% (inactive). In the case of `CCN(CC)C(=O)c1sc(N)c(C#N)c1C`, the “rescue activity (ATP increase)” value was -19.9% (inactive). In the case of `COc1ccc(CN(C)C[C@H]2OCCCC[C@H](C)Oc3ccc(NC(=O)NC(C)C)cc3C(=O)N([C@@H](C)CO)C[C@H]2C)cc1`, the “rescue activity (ATP increase)” value was -12.1% (inactive). In the case of `CS(=O)(=O)N1CCN(c2cccc(Cl)n2)CC1` it was 38.9% (inactive); in that of `O=C(c1ccccc1CCc1ccccc1)N1CCOCC1`, 9.2% (inactive); in that of `C[C@@H]1CCCCO[C@H](CN(C)S(=O)(=O)c2ccc(F)cc2)[C@H](C)CN([C@@H](C)CO)C(=O)c2cc(NC(=O)Cc3ccccc3)ccc2O1`, 2.54% (inactive). `Cc1ccccc1C(=O)NCc1nnc(SCC(=O)N2CCN(c3ccccc3)CC2)n1C`: the “rescue activity (ATP increase)” value is 2.25% (inactive). In the case of `C[C@@H]1CN([C@H](C)CO)C(=O)c2cccc(NC(=O)c3ccc(-c4nccs4)cc3)c2O[C@@H]1CN(C)C(=O)Nc1cccc2ccccc12`, the “rescue activity (ATP increase)” value is 11.6% (inactive). As for `C[C@H]1CN([C@@H](C)CO)C(=O)Cc2cc(NC(=O)Nc3ccc4c(c3)OCO4)ccc2O[C@@H]1CN(C)Cc1ccc(-c2ccccc2)cc1`, the “rescue activity (ATP increase)” value is 22.7% (inactive).

`C[C@H](CO)N1C[C@H](C)[C@@H](CN(C)Cc2ccc(-c3ccccc3)cc2)Oc2ccc(NC(=O)Nc3ccc4c(c3)OCO4)cc2CC1=O`: the “rescue activity (ATP increase)” value is 17.1% (inactive). `C[C@@H]1CCCCO[C@@H](CN(C)S(=O)(=O)c2ccc(F)cc2)[C@H](C)CN([C@@H](C)CO)C(=O)c2cc(NC(=O)Nc3cccc4ccccc34)ccc2O1`: the “rescue activity (ATP increase)” value is 33.3% (inactive). For the compound `C[C@@H]1CN([C@@H](C)CO)S(=O)(=O)c2ccc(/C=C/c3ccccc3)cc2O[C@@H]1CN(C)C(=O)NC1CCCC1`, the “rescue activity (ATP increase)” value is 28.4% (inactive). As for `CCCn1c(SCC(=O)c2ccc(OC)c(OC)c2)nc2c1c(=O)n(C)c(=O)n2C`, the “rescue activity (ATP increase)” value is 8.41% (inactive). Consider `Cc1ccc(N(C(=O)Cn2nnc3ccccc32)C(C(=O)NCc2ccco2)c2ccc(C)o2)cc1` (stereo not drawn), for which the “rescue activity (ATP increase)” value was 65.9% (inactive). For the compound `C[C@@H]1CN([C@H](C)CO)C(=O)Cc2cc(NS(=O)(=O)c3ccc(F)cc3)ccc2O[C@H]1CN(C)Cc1ccc(Cl)c(Cl)c1`, the “rescue activity (ATP increase)” value is 30.5% (inactive).

Regarding `C[C@@H]1CN([C@H](C)CO)C(=O)Cc2cc(NS(=O)(=O)c3ccc(F)cc3)ccc2O[C@H]1CN(C)Cc1ccc(C(F)(F)F)cc1`, the “rescue activity (ATP increase)” value is 31.3% (inactive). For `C[C@@H]1CN([C@H](C)CO)C(=O)Cc2cc(NS(=O)(=O)c3ccc(F)cc3)ccc2O[C@@H]1CN(C)Cc1ccc(Cl)c(Cl)c1`, the “rescue activity (ATP increase)” value was 22.2% (inactive). As to `C[C@H](CO)N1C[C@H](C)[C@@H](CN(C)Cc2ccc(Cl)c(Cl)c2)Oc2ccc(NS(=O)(=O)c3ccc(Cl)cc3)cc2CC1=O`, the “rescue activity (ATP increase)” value was 28.5% (inactive).

As to `C[C@@H]1CN([C@H](C)CO)C(=O)Cc2cc(NS(=O)(=O)c3ccc(F)cc3)ccc2O[C@@H]1CN(C)Cc1ccc(C(F)(F)F)cc1`, the “rescue activity (ATP increase)” value was 3.64% (inactive). Regarding `C[C@@H]1CN([C@@H](C)CO)C(=O)Cc2cc(NS(=O)(=O)c3ccc(Cl)cc3)ccc2O[C@H]1CN(C)Cc1ccc(Cl)c(Cl)c1`, the “rescue activity (ATP increase)” value was 29.6% (inactive).

Take `CCCCc1ccc(S(=O)(=O)NCCc2ccncc2)cc1`: the “rescue activity (ATP increase)” value is 2.98% (inactive). For `C[C@H](CO)N1C[C@H](C)[C@H](CN(C)S(=O)(=O)c2ccc(F)cc2)Oc2ncc(C#Cc3cccc(F)c3)cc2C1=O`, the “rescue activity (ATP increase)” value was 7.8% (inactive). In the case of `CCOC(=O)C1(C)NC(c2ccc(N(C)C)cc2)C2C(=O)N(c3ccc(OC)cc3)C(=O)C21` (stereo not drawn) it was -13.4% (inactive). `C[C@@H]1CN([C@@H](C)CO)C(=O)c2cc(NS(C)(=O)=O)ccc2O[C@@H](C)CCCCO[C@@H]1CN(C)S(=O)(=O)c1ccc(Cl)cc1`: the “rescue activity (ATP increase)” value was 24.3% (inactive). In the case of `CCOc1nc(Nc2ccc(F)cc2)nc(N2CCN(c3ccc(OC)cc3)CC2)n1`, the “rescue activity (ATP increase)” value is -11.5% (inactive). As for `C[C@H]1CN([C@@H](C)CO)C(=O)c2cc(NC(=O)Nc3ccc4c(c3)OCO4)ccc2O[C@@H]1CN(C)C(=O)Nc1ccc(C(F)(F)F)cc1`, the “rescue activity (ATP increase)” value was 27.4% (inactive). `O=C(CN(Cc1ccccc1C(F)(F)F)C(=O)CNC(=O)c1ccco1)NC1CCCC1`: the “rescue activity (ATP increase)” value was 3.55% (inactive). In the case of `Cc1cc(Cl)c(S(=O)(=O)N2CC(C)OC(C)C2)cc1OCC(N)=O` (stereo not drawn), the “rescue activity (ATP increase)” value is -5.59% [at 10 µM] (inactive). In the case of `C[C@@H]1CN([C@@H](C)CO)C(=O)c2cc(NC(=O)CCC(F)(F)F)ccc2O[C@@H](C)CCCCO[C@@H]1CN(C)Cc1ccc(C(F)(F)F)cc1` it was -5.79% (inactive); in that of `Cc1ccc(C(=O)Nc2c(C(=O)N3CCOCC3)cnn2-c2ccccc2)cc1`, 27.1% (inactive). In the case of `Cc1cccc(NS(=O)(=O)c2ccc(-n3cccn3)cc2)c1C`, the “rescue activity (ATP increase)” value was 28.9% (inactive). In the case of `COc1ccc(NC(=O)CC2C(=O)NCCN2C(=O)c2ccc(Cl)cc2)cc1` (stereo not drawn) it was 13.3% (inactive); in that of `C[C@H]1CN([C@@H](C)CO)C(=O)Cc2cc(NS(=O)(=O)c3cn(C)cn3)ccc2O[C@H]1CN(C)Cc1ccc(Cl)c(Cl)c1`, 12.2% (inactive).

For `COc1ccc(C#Cc2ccc3c(c2)O[C@H](CN(C)C(=O)Nc2cccc(OC)c2)[C@H](C)CN([C@@H](C)CO)S3(=O)=O)cc1`, the “rescue activity (ATP increase)” value was 16.4% (inactive). Turning to `C[C@H](CO)N1C[C@H](C)[C@H](CN(C)C(=O)Nc2cc(F)ccc2F)Oc2cc(C#CC3CC3)ccc2S1(=O)=O`, the “rescue activity (ATP increase)” value is 31.3% (inactive). Take `C[C@H](CO)N1C[C@H](C)[C@@H](CN(C)S(=O)(=O)c2ccc(F)cc2)Oc2cc(Br)ccc2S1(=O)=O`: the “rescue activity (ATP increase)” value was 20.5% [at 21 µM] (inactive).

Consider `C[C@H]1CN([C@@H](C)CO)S(=O)(=O)c2ccc(C#Cc3ccccc3)cc2O[C@@H]1CN(C)C(=O)Cc1ccccn1`, for which the “rescue activity (ATP increase)” value is 36.4% (inactive). Take `COc1ccc(C#Cc2ccc3c(c2)O[C@H](CN(C)C(=O)Nc2cccc(OC)c2)[C@H](C)CN([C@H](C)CO)S3(=O)=O)cc1`: the “rescue activity (ATP increase)” value was 33% (inactive).

Take `C[C@H]1CN([C@@H](C)CO)S(=O)(=O)c2ccc(Br)cc2O[C@@H]1CN(C)S(=O)(=O)c1ccc(F)cc1`: the “rescue activity (ATP increase)” value is 34.2% (inactive). For `O=c1oc2cc(OCc3ccc(F)cc3F)ccc2cc1-c1ccccn1` the value was 9.74% (inactive); for `CC(=O)C[C@@H](O)CC(=O)[C@@H]1OC(=O)CCCCCCc2ccccc21`, 8.12% (inactive).

On to `Cc1ccc(NS(=O)(=O)c2ccc(-c3ccc(=O)[nH]n3)o2)cc1Cl`, for which the “rescue activity (ATP increase)” value was 29.2% (inactive).

`Cc1noc(C)c1S(=O)(=O)Nc1ccc2c(c1)C(=O)N([C@@H](C)CO)C[C@H](C)[C@H](CN(C)S(=O)(=O)c1ccc(Cl)cc1)OCCCC[C@@H](C)O2`: the “rescue activity (ATP increase)” value is 17% (inactive).

As for `O=C(CN1CCOCC1)N1CCN(c2nnc(-c3ccccc3)c3ccccc23)CC1`, the “rescue activity (ATP increase)” value is 11.1% (inactive). Turning to `Nn1c(SCC(=O)Nc2ccc(S(=O)(=O)N3CCCC3)cc2)nnc1C(F)(F)F`, the “rescue activity (ATP increase)” value is -14.1% (inactive). For the compound `CCn1c(SCC(=O)NCc2cccs2)nnc1-c1ccco1`, the “rescue activity (ATP increase)” value is 4.67% (inactive). In the case of `CCOC(=O)c1ccn(-c2nc(-c3ccco3)cc(C(F)(F)F)n2)n1` it was 19.6% (inactive); in that of `Cc1occc1-c1nnc(SCC(=O)c2ccc(Cl)cc2)n1CC1CCCO1` (stereo not drawn), 14.2% (inactive). In the case of `O=C(CN1CCN(S(=O)(=O)c2ccc(Br)cc2)CC1)Nc1ccc2c(c1)OCCO2` it was 8.25% (inactive); in that of `Cc1cc(Cl)c(S(=O)(=O)Nc2ccc3c(c2)OCO3)cc1OCC(N)=O`, 3.69% (inactive).

As for `C[C@@H]1CN([C@H](C)CO)C(=O)c2cccc(NC(=O)C3CCCCC3)c2O[C@@H]1CN(C)S(=O)(=O)c1ccc(Cl)cc1`, the “rescue activity (ATP increase)” value is -7.54% (inactive).

As for `Cc1ccc(C2C(=O)N(C3CCC(C)CC3)CC(=O)N2C2CCCC2)cc1` (stereo not drawn), the “rescue activity (ATP increase)” value was -20.3% (inactive).

As for `COc1cc(OC)cc(-c2nc(N)n[nH]2)c1`, the “rescue activity (ATP increase)” value was 10.1% (inactive).
